Screening data deposited in PubChem by Broad Institute.
The sample as a whole holds a higher share of hits than the screen did.
T cruzi growth-1: inhibitors of T. cruzi proliferation; T. cruzi beta-gal in NIH3T3, GalScreen luminescence, 90 h; inhibition, % at 8.34 µM; 77,000 tested, 5.9% active; AID 624255;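 active = mean inhibition above about 93%, with at least 55% of replicates each passing it, limit read from the data, passing the limit was not always enough; inconclusive = only one of those two conditions holds; inactive = neither condition holds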
C diff growth: inhibitors of Clostridium difficile growth. growth activity, negative = inhibition, % at 16 µg/mL (by protocol). Clostridium difficile clinical isolate growth, OD600, 24 h; stronger effect = lower value. AID 1259249. 86,000 tested, 0.25% active;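 active = mean growth activity at or below -80% and every replicate also at or below -80%; inconclusive = mean at or below -80% but some replicate above -80%; inactive = mean growth activity above -80%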
T cruzi growth-2: Trypanosoma cruzi proliferation inhibition; 5,600 tested, 72% active; T. cruzi beta-gal in NIH3T3, GalScreen luminescence, 90 h; shares compounds with T cruzi growth-1; inhibition, % at 8.35 µM;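 active = mean replicate inhibition above about 95% and at least 55% of replicates individually reaching it, limit read from the data; inconclusive = only one of the two criteria is met; inactive = neither criterion is met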
T cruzi growth-3: inhibitors of T. cruzi proliferation; shares compounds with T cruzi growth-1; T. cruzi beta-gal in NIH3T3, GalScreen luminescence, 90 h; inhibition, % at 2.09 µM; 5,600 tested, 21% active; AID 651740;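 active = mean inhibition above about 95%, with at least 55% of replicates also reaching it, limit read from the data; inconclusive = meets just one of the two conditions; inactive = meets neither condition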
NIH3T3 tox: kills mouse NIH/3T3 fibroblasts; AID 651742; NIH/3T3 viability, CellTiter-Glo ATP luminescence, 90 h; 5,600 tested, 14% active; cytotoxicity (signal decrease), % at 8.35 µM; shares compounds with T cruzi growth-1;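 active = mean signal decrease across replicates above about 35% based on untreated-well scatter, with enough replicates individually passing, limit read from the data; inconclusive = no rule stated though some were filed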
3T3 cytotox 2: NIH/3T3 (mouse) viability loss; shares compounds with T cruzi growth-1; NIH/3T3 viability, CellTiter-Glo ATP luminescence, 90 h; inhibition, % at 24.9 µM; 5,600 tested, 56% active;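 active = mean loss of cell viability signal at or above a set limit, and enough replicates individually reaching it; inconclusive = meets only the mean limit or only the replicate share; inactive = meets neither condition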
Each line names hits and unclear results; the compound was inactive in the other large screens (follow-up assays come after a bar, where shown).

COc1ccccc1S(=O)(=O)N1CC[C@@H]2[C@H]1c1cc(-c3ccccc3F)ccc1N[C@@H]2CO	T cruzi growth-1 102.5 | T cruzi growth-2 97.0 | T cruzi growth-3 inactive | NIH3T3 tox inactive | 3T3 cytotox 2 inactive
C[C@@H]1CN([C@@H](C)CO)S(=O)(=O)c2ccc(-c3cccc(F)c3)cc2O[C@H]1CN(C)C(=O)c1cccc(F)c1	T cruzi growth-1 100 | T cruzi growth-2 98 | T cruzi growth-3 inactive | NIH3T3 tox 53 | 3T3 cytotox 2 40
COCC#Cc1ccc2c(c1)O[C@@H](CN(C)Cc1cccnc1)[C@@H](C)CN([C@@H](C)CO)S2(=O)=O	none
C[C@H](CO)N1C[C@H](C)[C@@H](CN(C)Cc2ccc(C(=O)O)cc2)OCCCC[C@H](C)Oc2ccc(NC(=O)Nc3cccc4ccccc34)cc2C1=O	none
CN(C)CCCNC(=O)C[C@@H]1C=C[C@@H](NC(=O)c2ccccc2F)[C@@H](CO)O1	none (no result: C diff growth)
COc1ccccc1CNC(=O)C[C@@H]1CC[C@@H]2[C@H](COC[C@@H](O)CN2Cc2cccc(-c3ccncc3)c2)O1	none
C[C@@H]1CN([C@H](C)CO)S(=O)(=O)c2ccc(C#CC3CC3)cc2O[C@H]1CN(C)Cc1ccccn1	T cruzi growth-1 110 | T cruzi growth-2 inactive | T cruzi growth-3 inactive | NIH3T3 tox 102 | 3T3 cytotox 2 76
C[C@H](CO)N1C[C@H](C)[C@H](CN(C)C(=O)C2CCCCC2)Oc2cc(C#CCN(C)C)ccc2S1(=O)=O	none (no result: T cruzi growth-1)
CC(=O)N1[C@H](C(=O)NC2CCC2)[C@@H](CO)[C@@H]2Cn3c(ccc(-c4ccccc4)c3=O)[C@@H]21	none
Cc1noc(C)c1S(=O)(=O)Nc1cccc2c1O[C@@H](CN(C)Cc1ccc(C(=O)Nc3ccccc3N)cc1)[C@@H](C)CN([C@H](C)CO)C2=O	none (no result: T cruzi growth-1)
CO[C@@H]1CN(C)C(=O)c2cc(NC(C)=O)ccc2OC[C@H](C)N(Cc2ccccn2)C[C@@H]1C	none
Cc1noc(C)c1NC(=O)Nc1ccc2c(c1)C(=O)N(C)[C@@H]1CC[C@H](CC(=O)N[C@@H]3CCN(Cc4ccccc4)C3)O[C@@H]1CO2	none
C[C@H](CO)N1C[C@H](C)[C@@H](CN(C)Cc2ccc(Cl)c(Cl)c2)Oc2ccc(NC(=O)Cc3ccccc3)cc2C1=O	none
CC(C)NC(=O)N(C)C[C@@H]1Oc2c(NC(=O)Nc3ccc(C(F)(F)F)cc3)cccc2C(=O)N([C@H](C)CO)C[C@H]1C	none
C[C@@H]1CN([C@@H](C)CO)C(=O)c2cc(NS(=O)(=O)c3ccc(Cl)cc3)ccc2O[C@H]1CN(C)Cc1ccc(C(=O)Nc2ccccc2N)cc1	none
Cc1ccc(S(=O)(=O)Nc2ccc3c(c2)C(=O)N([C@H](C)CO)C[C@@H](C)[C@H](CN(C)C(=O)Nc2cccc4ccccc24)OCCCC[C@@H](C)O3)cc1	none
N#C[C@@H]1[C@@H](c2ccc(C#Cc3ccccc3F)cc2)[C@@H](CO)N1C(=O)C1CC1	none
C/C=C/c1ccc([C@H]2[C@H](C#N)N(c3nc(-c4ccccc4)cs3)[C@H]2CO)cc1	none
Cc1cc(C(=O)Nc2ccc3c(c2)C(=O)N(C)[C@H]2CC[C@@H](CC(=O)NCc4ccc(-c5ccccc5)cc4)O[C@H]2CO3)no1	none
Cc1cccc(S(=O)(=O)N2C[C@@H](O)COC[C@@H]3O[C@H](CC(=O)Nc4ccc(-c5ccccc5)cc4)CC[C@H]32)c1	T cruzi growth-1 119 | T cruzi growth-2 107 | T cruzi growth-3 inactive | NIH3T3 tox inconclusive | 3T3 cytotox 2 41
C[C@@H]1CN([C@@H](C)CO)S(=O)(=O)c2ccc(C#CC3CC3)cc2O[C@H]1CN(C)Cc1ccccn1	T cruzi growth-1 inconclusive | T cruzi growth-2 100 | T cruzi growth-3 inactive | NIH3T3 tox 64 | 3T3 cytotox 2 72
CCCC#Cc1ccc2c(c1)O[C@H](CN(C)Cc1cccnc1)[C@H](C)CN([C@@H](C)CO)S2(=O)=O	T cruzi growth-1 109 | T cruzi growth-2 99 | T cruzi growth-3 inactive | NIH3T3 tox 54 | 3T3 cytotox 2 inconclusive
C[C@H]1CN([C@@H](C)CO)C(=O)Cc2cc(NC(=O)Cc3ccccc3)ccc2O[C@@H]1CN(C)Cc1ccc(-c2ccccc2)cc1	T cruzi growth-1 107 | T cruzi growth-2 113 | T cruzi growth-3 inactive | NIH3T3 tox inactive | 3T3 cytotox 2 73
CC(=O)N(C)C[C@H]1Oc2ncc(-c3cncnc3)cc2C(=O)N([C@H](C)CO)C[C@@H]1C	none
O=C(Cc1ccccn1)N[C@H]1C=C[C@H](CC(=O)N2CCCCC2)O[C@@H]1CO	none
CCNC(=O)C[C@@H]1CC[C@H]2[C@@H](COC[C@H](O)CN2C(=O)Nc2ccc(Cl)c(Cl)c2)O1	none (no result: C diff growth)
C[C@@H]1CCCCO[C@@H](CN(C)Cc2ccc(C(=O)O)cc2)[C@@H](C)CN([C@H](C)CO)C(=O)c2cc(N(C)C)ccc2O1	none
COc1cccc(S(=O)(=O)Nc2ccc3c(c2)[C@H]2C[C@H](CC(=O)NCc4cccc(F)c4)O[C@H](CO)[C@H]2O3)c1	none
O=C(Nc1cc(F)ccc1F)N1CCCCN2[C@H](CO)[C@@H](c3ccc(-c4ccncc4)cc3)[C@@H]2C1	none
COc1ccccc1CNC(=O)C[C@H]1CC[C@@H]2[C@H](COC[C@@H](O)CN2Cc2cccc(-c3ccncc3)c2)O1	T cruzi growth-1 inconclusive | T cruzi growth-2 95.6 | T cruzi growth-3 inactive | NIH3T3 tox inactive | 3T3 cytotox 2 58.8
CN(C)c1ccc2c(c1)[C@@H]1C[C@@H](CC(=O)NCCc3ccccc3)O[C@@H](CO)[C@@H]1O2	none
COc1ccccc1-c1ccc2c(c1)O[C@@H](CN(C)S(=O)(=O)c1ccc(F)cc1)[C@@H](C)CN([C@@H](C)CO)S2(=O)=O	T cruzi growth-1 103 | T cruzi growth-2 109 | T cruzi growth-3 inactive | NIH3T3 tox 50 | 3T3 cytotox 2 45
COc1ccc(NC(=O)N2CC3(C2)CN(C(=O)c2cccnc2)[C@@H](CO)c2[nH]c4cc(OC)ccc4c23)cc1	none (no result: T cruzi growth-1)
COCC#Cc1ccc2c(c1)O[C@H](CN(C)Cc1ccccc1)[C@@H](C)CN([C@@H](C)CO)S2(=O)=O	T cruzi growth-1 inconclusive | T cruzi growth-2 101.9 | T cruzi growth-3 inactive | NIH3T3 tox inactive | 3T3 cytotox 2 104.1
O=C(Nc1ccc2c(c1)[C@@H]1C[C@H](CC(=O)N3CCCCC3)O[C@H](CO)[C@@H]1O2)Nc1ccccc1F	none
CC(=O)Nc1ccc2c(c1)C(=O)N(C)[C@H]1CC[C@H](CC(=O)NCc3ccc4c(c3)OCO4)O[C@@H]1CO2	none
COc1ccccc1-c1cnc2c(c1)C(=O)N([C@H](C)CO)C[C@H](C)[C@@H](CN(C)CC1CCCC1)O2	none
CN1[C@@H]2Cn3c(ccc(-c4ccccc4F)c3=O)[C@H]1[C@@H](C(=O)NCc1ccccn1)[C@@H]2CO	none
O=C(C[C@@H]1C[C@@H]2c3cc(NS(=O)(=O)c4ccc(F)cc4)ccc3O[C@@H]2[C@@H](CO)O1)NCc1ccc(Oc2ccccc2)cc1	none (no result: C diff growth)
C[C@@H]1CCCCO[C@H](CN(C)CC2CCCCC2)[C@H](C)CN([C@@H](C)CO)C(=O)c2cc(NC(=O)Nc3ccccc3)ccc2O1	none
